Inconclusive results are not listed. Active and inactive are the calls of the source. Calls come from the whole dose curve; as a rule, active = well fitted inhibition curve with a large enough effect; inconclusive = small, poorly fitted or top-dose-only effect; inactive = flat fitted curve, though single readings scatter.
How the values were obtained:
Assay in all cases: qHTS profiling for inhibitors of Plasmodium falciparum proliferation (AID 504749); note: nearly all actives have a fitted effect of over 60% in size
Conditions in all cases: P. falciparum in erythrocytes, SYBR Green DNA, 72 h
CP291 = tested on: CP291
Procedure, shortened: (§1)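 Fluorescence of SYBR Green-bound parasite DNA, read at 485/535 nm, served as the growth measure. Infected erythrocytes were cultured with compound 72 h; artemisinin (0.29 uM) and DMSO wells defined the normalization range.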

CP297 = tested on: CP297
Procedure, shortened: as §1

CP305 = tested on: CP305
Procedure, shortened: as §1

CP315 = tested on: CP315
Procedure, shortened: as §1

CP325 = tested on: CP325
Procedure, shortened: as §1

CP329 = tested on: CP329
Procedure, shortened: as §1

CP335 = tested on: CP335
Procedure, shortened: as §1

DFO2036 = tested on: DFO2036
Procedure, shortened: as §1

DIV14 = tested on: DIV14
Procedure, shortened: as §1

DIV17 = tested on: DIV17
Procedure, shortened: as §1

Measured: Potency
Potency is the fitted concentration of half-maximal effect.

CC[C@]1(O)CC2CN(CCc3c([nH]c4ccccc34)[C@@](C(=O)OC)(c3cc4c(cc3OC)N(C)[C@H]3[C@@](O)(C(=O)OC)[C@H](OC(C)=O)[C@]5(CC)C=CCN6CC[C@]43[C@@H]65)C2)C1 (stereo not given in full)
active: CP291 1.9 µM | CP297 3.01 µM | CP305 3.38 µM | CP315 1.69 µM | CP325 3.38 µM | CP329 2.39 µM | CP335 675 nM | DFO2036 3.55 µM | DIV14 6.75 µM | DIV17 6.75 µM

CC(=O)O[C@H]1C(=O)[C@@]2(C)[C@H]([C@H](OC(=O)c3ccccc3)[C@]3(O)C[C@H](OC(=O)[C@H](O)[C@@H](NC(=O)c4ccccc4)c4ccccc4)C(C)=C1C3(C)C)[C@]1(OC(C)=O)CO[C@@H]1C[C@@H]2O
active: CP291 0.478 µM | CP297 0.757 µM | CP305 0.601 µM | CP315 0.478 µM | CP325 0.536 µM | CP329 0.601 µM | CP335 269 nM | DFO2036 0.282 µM | DIV14 0.953 µM | DIV17 0.953 µM

From PubChem BioAssay (NCATS)
